Screening data: PubChem, National Center for Advancing Translational Sciences (NCATS)
G9a block = blocks human histone lysine methyltransferase G9a. Q96KQ7. G9a H3K9 monomethylation, AlphaScreen, 2 h. Potency, µM (titrated, usually from 102 µM), inactives show at the highest dose activity, negative = inhibition, actives largely listed as inhibitors. hit rate 8.8% among 350,000. AID 504332; note: % is set by controls: 0 for no effect and ±100 for the full control effect; nearly all actives have a fitted effect of over 75% in size
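Readings reflect AlphaScreen signal from monomethyl-H3K9 antibody detection. HMT at 20 nM; substrate b-H3K9 500 nM; cofactor SAM 20 uM; 2 h RT reaction; compounds tested as titrations in qHTS with 15 min preincubation.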
ALOX12 inh = inhibitors of human 12S-lipoxygenase ALOX12. P18054. purified 12hLO, xylenol orange hydroperoxide absorbance. Potency, µM (titrated, usually from 108 µM), for the others: at the highest dose activity change, negative = inhibition, most hits filed as inhibitors. hit rate 1.1% among 580,000. AID 1671190; note: % is set by controls: 0 for no effect and ±100 for the full control effect
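Hydroperoxide product was detected by ferrous iron/xylenol orange as the 573 to 405 nm absorbance ratio. Arachidonic acid at 40 uM (final) was turned over for 30 min at room temperature by 150 nM human 12hLO, pH 7.0 Hepes buffer, after 15 min compound preincubation.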
JMJD2A Tudor inh = blocks the human JMJD2A Tudor domain; AlphaScreen JMJD2A-Tudor / H3K4me3 peptide binding; hit rate 4.4% among 390,000; AID 504339; Potency, µM (highest dose often 114 µM), without a hit: at the top dose activity change, negative = inhibition, hits mostly inhibitors; O75164; note: % is set by controls: 0 for no effect and ±100 for the full control effect; nearly all actives have a fitted effect of over 50% in size
Target sequence (O75164 whole entry, looked up, the tested form may be a part): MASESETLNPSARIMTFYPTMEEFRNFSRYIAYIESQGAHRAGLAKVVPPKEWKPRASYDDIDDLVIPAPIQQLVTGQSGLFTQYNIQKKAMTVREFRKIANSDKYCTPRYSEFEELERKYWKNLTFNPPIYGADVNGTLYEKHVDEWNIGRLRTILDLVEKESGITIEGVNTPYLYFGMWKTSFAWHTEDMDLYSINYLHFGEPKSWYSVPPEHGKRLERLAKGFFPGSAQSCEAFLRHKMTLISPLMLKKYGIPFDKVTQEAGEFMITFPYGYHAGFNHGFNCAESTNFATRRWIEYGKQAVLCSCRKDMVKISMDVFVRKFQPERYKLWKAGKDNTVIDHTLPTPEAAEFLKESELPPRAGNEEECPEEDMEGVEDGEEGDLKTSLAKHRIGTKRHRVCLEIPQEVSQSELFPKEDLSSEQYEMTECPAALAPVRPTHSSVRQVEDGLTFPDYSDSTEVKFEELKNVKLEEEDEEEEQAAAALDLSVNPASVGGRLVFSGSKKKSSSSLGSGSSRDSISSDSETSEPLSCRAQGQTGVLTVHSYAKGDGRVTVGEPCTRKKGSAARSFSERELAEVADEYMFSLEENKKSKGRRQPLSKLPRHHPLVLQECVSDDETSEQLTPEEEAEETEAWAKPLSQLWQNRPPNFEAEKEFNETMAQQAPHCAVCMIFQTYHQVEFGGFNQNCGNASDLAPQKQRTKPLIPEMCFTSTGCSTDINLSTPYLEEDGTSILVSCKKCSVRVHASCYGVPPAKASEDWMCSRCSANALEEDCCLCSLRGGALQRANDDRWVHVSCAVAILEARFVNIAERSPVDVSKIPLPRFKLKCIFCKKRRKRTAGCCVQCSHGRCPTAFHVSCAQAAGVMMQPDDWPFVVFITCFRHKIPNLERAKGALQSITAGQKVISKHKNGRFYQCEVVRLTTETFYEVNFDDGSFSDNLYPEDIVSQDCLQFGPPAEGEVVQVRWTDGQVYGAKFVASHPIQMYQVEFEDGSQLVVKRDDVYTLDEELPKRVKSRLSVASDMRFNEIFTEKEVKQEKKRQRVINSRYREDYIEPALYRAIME
Sfp inh = blocks B. subtilis Sfp PPTase activity; Biochemical Sfp PPTase activity, qHTS; Potency, µM, inactives show largest response in the series, negative = inhibition, most hits filed as inhibitors; hit rate 3.5% among 310,000; AID 1490;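 note: the enzyme is Sfp with the accession as filed and its product quenches rhodamine fluorescence; 0% = enzyme reaction without inhibitor and -100% = no enzyme wells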
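Sfp 15 nM + cpd, 15 min RT; start w/ rhodamine-CoA 5 uM, BHQ-2-YbbR 12.5 uM (final); 50 mM Hepes pH 7.6, 10 mM MgCl2, 0.01% NP-40, 0.01% BSA; read 525/598 nm at 0 and 30 min.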
BAZ2B block = BAZ2B (human) inhibition; Q9UIF8; AlphaScreen BAZ2B-H3K14Ac peptide displacement; Potency, µM (doses to about 114 µM), without a hit: at the highest dose activity change, negative = inhibition, actives largely listed as inhibitors; hit rate 4.4% among 360,000; AID 504333; note: % is set by controls: 0 for no effect and ±100 for the full control effect; nearly all actives have a fitted effect of over 60% in size
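Multi-concentration screen (max 110 uM) measuring displacement of acetylated histone H3 peptide from BAZ2B by AlphaScreen, using 50 nM protein, 50 nM peptide and 10 ug/mL streptavidin donor plus Ni-chelate acceptor beads.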
HP1b chromo inh = blocks HP1-beta chromodomain binding to methylated histone tails; P83916; AlphaScreen HP1-beta / biotin-H3K9me3 peptide binding; Potency, µM (highest dose often 114 µM), for inactives: at the highest dose activity change, negative = inhibition, hits mostly inhibitors; hit rate 0.56% among 390,000; AID 540317; note: nearly all actives have a fitted effect of over 70% in size
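Compound inhibition of the preformed complex between 50 nM HP1-beta and 50 nM biotinylated H3K9me3 peptide was read by AlphaScreen. Buffer was PBS pH 7.4 with 0.01% Tween-20. Incubations ran 30 min at room temperature, with 10 ug/mL donor/acceptor beads.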
Active calls of the source: *; i = inactive; ? = inconclusive; · = no result given; [ ] = remark or other dose. Only some compounds are listed: those with a hit (about 8.7% of all), similar ones and a draw of the others. Calls come from the whole dose curve; as a rule, active = well fitted curve in the direction sought with a large enough effect; inconclusive = small, poorly fitted or top-dose-only effect, or another doubt; inactive = no such curve, though single readings can be large; an effect the other way counts as inactive or inconclusive. Potency is the fitted concentration of half-maximal effect.

SMILES | G9a block | ALOX12 inh | JMJD2A Tudor inh | Sfp inh | BAZ2B block | HP1b chromo inh
NS(=O)(=O)c1ccc(N/N=C/c2ccc(Cl)cc2Cl)c([N+](=O)[O-])c1 | · | 75% | · | · | · | ·
O=C(O)c1ccc(/C=N/NC(=O)c2cc(-c3ccc4c5c(cccc35)CC4)n[nH]2)cc1 | ? | -17% | ? | 11% | 50µM* | -14%
Cc1ccc(-n2nc(CC(N)=O)nc2CCn2ccc(=O)[nH]c2=O)c(C)c1 | · | 28% | · | · | · | ·
CC1(Cc2ccc3c(c2)OCO3)CCC(=O)N(CCc2ccncc2)C1 (stereo unspecified) | · | 4% | · | · | · | ·
O=C(O)c1cc([N+](=O)[O-])c(Sc2nc3ccccc3[nH]2)c([N+](=O)[O-])c1 | 40µM* | -25% | -7% | 50µM* | -7% | 26%
O=C(Nc1ccccc1N1CCOCC1)c1ccc2c(c1)OCCO2 | · | 0% | -12% | 19% | -2% | 25%
Cc1cc(NS(=O)(=O)c2ccc(NC(=S)NC(=O)c3ccccc3)cc2)no1 | ? | 16µM* | -13% | -7% | -2% | 2%
C=CCN1C(=O)/C(=N/n2cnnc2)c2ccccc21 | 1%[12.7 µM] | -2% | -10% | -1% | -33% | 7%
CC12CCC(=O)N1C(C(=O)Nc1nc3ccc(Cl)cc3s1)CS2 (stereo unspecified) | 45µM* | ? | ? | · | -33% | 8%
CC(C)CCN1CCNC(=O)C1CC(=O)N(C)Cc1nncn1C(C)C (stereo unspecified) | · | 0% | · | · | · | ·
N#Cc1c(N)nc2c(c1-c1cccnc1)CCCCC2 | -7% | -9% | 2% | -3% | 9% | 34%
Cc1ccc(C(NC(=O)N2CCOCC2)C(Cl)Cl)cc1F (stereo unspecified) | 45µM* | -14% | -6% | 16% | -2% | 2%
O=C(OCCCCN1C(=O)c2ccccc2C1=O)c1n[nH]c2ccccc12 | 50µM* | 0% | ? | -21% | 4% | 8%
CC(=O)c1ccc(-c2ccc(/C=C(/Sc3n[nH]c(C)n3)C(=O)O)o2)cc1 | ? | -9% | ? | 10µM* | ? | 13%
O=C(NCCCN1CCOCC1)c1ccc2c(c1)N(Cc1c(F)cccc1Cl)C(=O)c1ccccc1S2 | 35µM* | ? | ? | -4% | ? | 7%[57 µM]
COc1ccc(-n2c(=O)c3c(n2Cc2ccccc2)CN(C(=O)c2cccc(C#N)c2)CC3)cc1 | · | -3% | · | · | · | ·
O=C(CCSCc1ccc(Cl)cc1)NCc1ccco1 | -5%[59 µM] | -19% | -19% | 1% | ? | 10%
COc1ccc(CC(=O)NCc2n[nH]c(=S)n2-c2cccc(Cl)c2)cc1 | 3.2µM* | -8% | 50µM* | 14% | -20% | 44%
CCCCOc1ccc(C2(C)NC(=O)NC2=O)cc1 (stereo unspecified) | 4%[59 µM] | 3% | 16µM* | 18% | -3% | 17%
O=S(=O)(NNc1nccc(C(F)(F)F)n1)c1cccc(Cl)c1Cl | 8.9µM* | 52% | -14% | 35µM* | -3% | 10%
O=c1[nH]c(=S)[nH]c2nc(-c3ccccc3)cnc12 | · | -6% | 4% | · | · | 33%
O=[N+]([O-])c1ccccc1C=C(c1ccccc1)c1ccccc1 | · | 60% | · | · | · | ·
O=C(c1ccccn1)N1CCCCCC1c1nnc(-c2ccccc2)o1 (stereo unspecified) | · | 1% | · | · | · | ·
CC(Oc1ccc(Cl)cc1)C(=O)NNC(=S)NC(=O)c1ccco1 (stereo unspecified) | 11µM* | 45µM* | -26% | -5% | 4% | -6%
COc1cc(C2NC(=O)C(C#N)=C(Nc3cccc(C)c3)S2)ccc1O (stereo unspecified) | 45µM* | ? | -10% | 20µM* | -29% | 17%
SMILES | G9a block | ALOX12 inh | JMJD2A Tudor inh | Sfp inh | BAZ2B block | HP1b chromo inh
CCC(C)NC(=O)N1CC(n2cc(C(=O)N3CCOCC3)nn2)C1 (stereo unspecified) | · | 33% | · | · | · | ·
Cc1cccc(-c2cnc3n[nH]c(-c4ccccc4)c3n2)c1 | · | 28%[176 µM] | · | · | · | ·
Cc1ccc(S(=O)(=O)Nc2nnc(CC(C)(C)C)s2)cc1 | 35µM* | -17% | -21% | 79µM* | -21% | -5%
CCCCCCC(=O)Nc1c2c(nc3ccccc13)N(C)CC2 | 7%[59 µM] | 23% | -3% | 10% | ? | 37%
O=C(COC(=O)c1ccc(S(=O)(=O)NCc2ccco2)cc1)Nc1ccccc1 | ? | -13% | -6% | · | 10% | 15%
Cn1c2ccccc2c(=O)c2cc(C#CC3(O)CCCCC3)ccc21 | · | -6% | -5% | 5% | 6% | 51%
Cn1cccc1Cc1nnc(SCC(N)=O)n1CCc1ccccc1 | 45µM* | 176% | -20% | -2% | -26% | 36%
CCCN1CCN(C(=O)CN2C(=O)c3cccnc3Oc3ccc(Cl)cc32)CC1 | · | -7% | · | · | · | ·
Cc1cccc(C(=O)Nc2cc3c(cc2N2CCCCC2)n(C)c(=O)n3C)c1 | -42%[59 µM] | -30% | -22% | · | 50µM* | 15%
COC(=O)c1sc(N2C(=O)C(O)=C(C(=O)c3ccc(C)o3)C2c2cccs2)nc1C (stereo unspecified) | 10µM* | · | ? | ? | -31% | 6%
Cc1cc(Cl)cc(Cl)c1OCCN1CCCC1 | 50µM* | ? | 50µM* | -1% | -9% | ?
CCCN=Cc1sc2ccc(OCC)cc2c1O | ? | ? | -33% | 50µM* | · | -8%
CCC(C)C(=O)N1CCC2(CC1)NCCc1c2[nH]c2ccccc12 (stereo unspecified) | · | 34% | · | · | · | ·
C=CCn1c(-c2cc3c(s2)CCC(CC)C3)n[nH]c1=S (stereo unspecified) | 11µM* | ? | ? | 22% | -29% | -15%
Cc1cccc(-c2cc3nc(C)cc(NCCCN(C)C)n3n2)c1 | -36%[59 µM] | 5% | -20% | 16% | -4% | 16%
CCCCN(C)C(=S)Nc1ccc2nc(N3CCN(CC)CC3)cc(C)c2c1 | 45µM* | 6% | -7%[11.4 µM] | 6% | -29% | 14%
COc1cc(OC)cc(C(=O)NCc2n[nH]c(=S)n2-c2ccccc2)c1 | 7%[0.0925 µM] | ? | 7.9µM* | 89µM* | 10% | 18%
Cc1ccc(-c2cc(Nc3ccccc3)nc(C)n2)cc1 | · | 7.1µM* | · | · | · | ·
CN(CC(=O)NC(=O)NCC(F)(F)F)CC(=O)Nc1ccc(F)cc1 | · | 22% | · | · | · | ·
CCOC(=O)C1=CN(CC(=O)Nc2cccc(Cl)c2C)S(=O)(=O)N=C1C | · | 10% | · | · | · | ·
COCCCNCCCCOc1ccc(Br)cc1Cl | ? | -15% | 22µM* | -16% | ? | -50%
O=S(Cc1ccc(Cl)cc1)Cc1ccc(F)cc1Cl (stereo unspecified) | · | 7% | · | · | · | ·
CC(=O)Cn1cnc2c(sc3nc(C)cc(C)c32)c1=O | 2% | ? | -13% | 9% | -15% | 25%
CCCOc1ccc(Oc2ncccc2CNC(=O)Nc2ccccc2)cc1 | · | 10% | · | · | · | ·
O=C(Nc1ccc(C2=NCCN2)cc1)c1ccc(C(=O)Nc2ccc(C3=NCCN3)cc2)c([N+](=O)[O-])c1 | 40µM* | ? | ? | -20% | ? | ?
N#CCSc1n[nH]c2nc3c(c(=O)n12)C1(CCCC1)Cc1ccccc1-3 | ? | i | -8% | 89µM* | · | 54%
COC(=O)C1=C(C)NC(=O)/C1=C\c1cc(C)n(-c2ccccc2C)c1C | 45µM* | ? | 45µM* | -14% | 45µM* | -68%
